The panel holds about 83,000 compounds, 20% with a hit somewhere; the sample as a whole holds those more often.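 A percent growth of 40 corresponds to 60% growth inhibition; 0 means no net growth; -100 means all cells died. Active threshold: below 10.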 Activity calls are given as the source filed them.
system: NCI-H522 lung; assay: NCI-60 one-dose screen, 48 h (100 = growth as untreated, 0 = no growth, -100 = all killed); details: 10 µM

Row | Compound | growth
1 | O=C(/C=C/c1ccco1)c1nc2ccccc2n1Cc1ccc(Br)cc1 | 4.59% (active)
2 | O=C(/C=C/c1ccco1)c1nc2ccccc2n1Cc1ccc(F)cc1 | 62.1% (inactive)
3 | COc1cc2cc(C(=O)N3C[C@@H](CCl)c4c3cc(OC(=O)N3CCN(C)[C@@H]5CSSC[C@@H]53)c3ccccc43)[nH]c2c(OC)c1OC | -55.8% (active)
4 | C#CC[Se]C(=O)c1ccc2n[se]nc2c1 | 51.9% (inactive)
5 | O=C(/C=C/c1ccc(Cl)cc1Cl)c1nc2ccccc2n1Cc1ccc(F)cc1 | 76.2% (inactive)
6 | O=C(/C=C/c1ccc(Cl)cc1)c1nc2ccccc2n1Cc1ccc(Br)cc1 | 76% (inactive)
7 | CCOP(=O)(OCC)C(NC(C)=O)C(=O)SCCN (stereo unspecified) | 98.7% (inactive)
8 | COc1cc2cc(C(=O)N3C[C@@H](CCl)c4c3cc(OC(=O)N3CCN(C)[C@@H]5CSSC[C@H]53)c3ccccc43)[nH]c2c(OC)c1OC | -68% (active)
9 | COc1ccc2cc([C@H](C)C(=O)[Se]CCC#N)ccc2c1 | -95.6% (active)
10 | CC12OOC(C)(OO1)C2CCC(=O)OCCNc1ccnc2cc(Cl)ccc12 (stereo unspecified) | -79.2% (active)
11 | CC(C)N=C([Se])NC(=O)c1cccs1 | 41.1% (inactive)
12 | Cc1ccc2[nH]c(=S)n(-c3ccc(F)cc3)c(=O)c2c1 | 97.9% (inactive)
13 | CCOC(=O)C1=C(Nc2ccccc2)C(=O)OC12C(=O)Nc1ccccc12 (stereo unspecified) | 96.5% (inactive)
14 | CC12CCC3(CCC(=O)NCCCNc4ccnc5cc(Cl)ccc45)[C@@](C)(OO[C@]3(C)O1)O2 | -50.4% (active)
15 | CC[C@]12C=CCN3CC[C@@]4(c5ccc(OC)cc5N(C)[C@H]4[C@@](O)(C(=O)OC)[C@@H]1OC(=O)CCCC[P+](C1CCCCC1)(C1CCCCC1)C1CCCCC1)[C@@H]32 | -71.8% (active)
16 | CC(=O)Oc1ccccc1C(=O)[Se]C(=NC(C)C)NC(C)C | -97% (active)

Row | Compound | growth
17 | COCCOCCOCCOc1ccc(-n2cc(CCCN(CCNc3ccnc4cc(Cl)ccc34)C(=O)CCC(=O)O[C@@H]3O[C@@H]4OC5(C)CC[C@H]6[C@H](C)CC[C@@H]([C@H]3C)[C@@]46OO5)nn2)cc1 | 1.23% (active)
18 | C[C@H]1[C@@H](CC(=O)N[C@@H](Cc2coc3ccccc23)B(O)O)O[C@@H]2OC3(C)CC[C@H]4[C@H](C)CC[C@@H]1[C@@]24OO3 | -74.5% (active)
19 | COP(=O)(CC(F)(F)C(F)(F)F)OC | -71.5% (active)
20 | CC12OOC(C)(OO1)C2CCC(=O)NCCNc1ccnc2cc(Cl)ccc12 (stereo unspecified) | -61.6% (active)
21 | CC[C@]12C=CCN3CC[C@@]4(c5ccc(OC)cc5N(C)[C@H]4[C@@](O)(C(=O)OC)[C@@H]1OC(=O)CCC[P+](c1ccc(C)cc1)(c1ccc(C)cc1)c1ccc(C)cc1)[C@@H]32 | -86.3% (active)
22 | CC(C)N=C([Se])NC(=O)c1ccccc1 | -77.7% (active)
23 | CC[C@]12C=CCN3CC[C@@]4(c5ccc(OC)cc5N(C)[C@H]4[C@@](O)(C(=O)OC)[C@@H]1OC(=O)CCC[P+](C1CCCCC1)(C1CCCCC1)C1CCCCC1)[C@@H]32 | -82.2% (active)
24 | CC1=C(COCCOC(=O)c2ccc(S(=O)(=O)F)cc2)C2=C(C)C3(CC3)[C@@](C)(O)C(=O)C2=C1 | -72.2% (active)
25 | CC[C@]12C=CCN3CC[C@@]4(c5ccc(OC)cc5N(C)[C@H]4[C@@](O)(C(=O)OC)[C@@H]1OC(=O)CCCC[P+](c1ccc(OC)cc1)(c1ccc(OC)cc1)c1ccc(OC)cc1)[C@@H]32 | -81.9% (active)
26 | CC1=C(CCC=NNC(N)=O)C2=C(C)C3(CC3)[C@@](C)(O)C(=O)C2=C1 | -90.4% (active)
27 | CC[C@@]12CC(C(=O)OC)=C3Nc4cc5c(cc4[C@@]34CCN(C[C@H]3O[C@H]31)[C@@H]24)[C@@H]1[C@H](O5)[C@@H](O)[C@@]2(CC)CC(C(=O)OC)=C3Nc4cc(OC)ccc4[C@@]34CCN1[C@@H]24 | 2.96% (active)
28 | CCOP(=O)(CC(F)(F)C(F)(F)F)OCC | -77.3% (active)
29 | CC1=C2C(=C[C@@](C)(COP(=O)(Oc3ccccc3)Oc3ccccc3)[C@@H]2O)C(=O)[C@@](C)(O)C12CC2 | -93.4% (active)
30 | CC(=O)Oc1ccccc1C(=O)NC([Se])=NC1CCCCC1 | -95.7% (active)
31 | C[C@H]1[C@H](OC(=O)CCC(=O)N(CCCc2cn(-c3ccc(CN4CCOCC4)cc3)nn2)CCNc2ccnc3cc(Cl)ccc23)O[C@@H]2OC3(C)CC[C@H]4[C@H](C)CC[C@@H]1[C@@]24OO3 | -22.3% (active)

Reference: PubChem BioAssay (NCI)
